PP1 counter – blocks human PP1-alpha phosphatase, a PP5 counter-screen | purified PP1alpha, OMFP fluorescence | hit rate 0.9% among 320,000 | inhibition, % at 6.7 µM;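 active = inhibition above the mean inhibition of all tested compounds plus 3 SD, computed separately for each screening campaign, cut at about 15% in these data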
Target sequence (P62136 whole entry, looked up): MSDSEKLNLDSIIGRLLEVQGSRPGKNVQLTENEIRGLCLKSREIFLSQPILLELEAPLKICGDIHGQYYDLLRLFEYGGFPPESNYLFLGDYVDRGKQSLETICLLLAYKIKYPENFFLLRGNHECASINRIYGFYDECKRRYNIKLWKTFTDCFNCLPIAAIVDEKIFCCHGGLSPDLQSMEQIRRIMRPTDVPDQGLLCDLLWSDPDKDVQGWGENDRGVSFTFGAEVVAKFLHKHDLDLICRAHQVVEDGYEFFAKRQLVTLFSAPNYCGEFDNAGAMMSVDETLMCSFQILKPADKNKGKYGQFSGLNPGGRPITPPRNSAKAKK
PG9 binder – small molecules binding HIV-1 gp120 antibody PG9; TR-FRET gp120-PG9 antibody binding; inhibition, % at 6.7 µM; hit rate 0.43% among 360,000; AID 624416; in the data active = inhibition above about 8.5%
GASC-1 inh – blocks human GASC-1 demethylase activity; Q9H3R0; GST-JMJD2C(1-420) H3K9me3 demethylation, DELFIA europium; inhibition, % at 2.35 µM; hit rate 0.069% among 330,000;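 active = more than half of a compound's replicate wells show inhibition beyond 50%, single wells judged on their own value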;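 also: signal counts dimethyl H3K9 product captured on neutravidin plate; 0% = median of DMSO wells and 100% = 0.3 times that DMSO median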
proKLK7 act – proKLK7 (human) activation, primary screen; purified proKLK7, EDANS-DABCYL substrate fluorescence; 100% is mature enzyme control, 0% vehicle; activation, % at 7 µM; hit rate 0.9% among 370,000;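 active = activation above the mean of all tested compounds plus 3 SD, computed per campaign excluding outliers beyond control limits, cut at about 13% in these data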
Target sequence (P49862 whole entry, looked up): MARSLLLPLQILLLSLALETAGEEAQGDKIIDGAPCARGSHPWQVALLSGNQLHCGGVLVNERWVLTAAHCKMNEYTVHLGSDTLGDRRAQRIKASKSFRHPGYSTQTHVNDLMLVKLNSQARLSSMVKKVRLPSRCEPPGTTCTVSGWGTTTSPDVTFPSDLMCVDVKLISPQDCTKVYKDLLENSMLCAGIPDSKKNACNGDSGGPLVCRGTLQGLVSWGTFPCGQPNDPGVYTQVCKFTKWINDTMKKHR
NR1D1 modulator – Rev-erb alpha (human) modulation. P20393. Rev-erbα–FITC-DNA binding, fluorescence polarization, 90 min. activity, % at 10 µM. hit rate 0.79% among 370,000;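 active = activity above about 14%, limit read from the data; passing the limit was not always enough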;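 also: 0% = DMSO wells with 35 nM protein and 100% = DMSO wells with 750 nM protein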
PP5 inh – blocks human protein phosphatase 5 activity. P53041. purified PP5c, OMFP substrate fluorescence. inhibition, % at 6.7 µM. hit rate 0.18% among 320,000. AID 1987;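 active = inhibition above the campaign's mean inhibition across all tested compounds plus 3 SD, cut at about 9.5% in these data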;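 also: 0% = DMSO only and 100% = 100 µM cantharidin control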
PP1 confirm – confirmation of human PP1 phosphatase inhibitors; shares compounds with PP1 counter; purified PP1alpha, OMFP substrate fluorescence; inhibition, % at 6.7 µM; hit rate 52% among 1,900;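 active = mean PP1 inhibition above a set limit taken from the earlier primary screen, cut at about 15% in these data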
PP5 inh counter – PP5 phosphatase inhibition, counter-screen for PP1 inhibitors; purified PP5c, OMFP fluorescence; shares compounds with PP1 counter; hit rate 4% among 1,900; inhibition, % at 6.7 µM;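 active = mean PP5 inhibition over triplicate wells above about 9.5% taken from the earlier PP1 screen, limit read from the data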
* marks the source's active call; other numbers are inactive results; u = inconclusive; x = no result given. The list is not random: actives were taken first. Their share in the collection is about 2.8%.

SMILES | PP1 counter | PG9 binder | GASC-1 inh | proKLK7 act | NR1D1 modulator | PP5 inh | PP1 confirm | PP5 inh counter
c1cc2c3c(cccc3c1)NC1(CCCCCC1)N2 | 21* | -6 | -23 | -1 | -5 | 1 | 21* | 7
Cc1cccc(C(=O)NC(C(=O)Nc2nc(-c3ccccn3)cs2)C(C)C)c1 (stereo not drawn) | 21* | -1 | 8 | 0 | -3 | 2 | 25* | -1
COc1cccc(N2C(=O)c3cccnc3C2O)c1 (stereo not drawn) | x | -3 | 1 | 0 | -7 | x | x | x
CCCC(=O)NC(c1cccs1)c1cc(Cl)c2cccnc2c1O (stereo not drawn) | 27* | 1 | 31 | 0 | -1 | 1 | 23* | 0
COc1ccc2sc(N(CCN(C)C)C(=O)c3cc(Cl)sc3Cl)nc2c1 | -3 | -1 | 3 | 0 | -1 | -1 | x | x
COC(=O)[C@]12C[C@H](CC(=O)NCCCN3CCCC3=O)C(=O)N(CCc3ccc(OC)c(OC)c3)C1=C[C@H](C(C)(C)C)O[C@@H]2C | x | x | x | 0 | 1 | x | x | x
C=CCn1c(SCC(=O)Nc2ccccc2-c2ccccc2)nnc1-c1ccccc1 | x | x | x | 1 | -4 | x | x | x
Clc1ccc(N=c2ssnc2Cl)cc1 | 19* | 3 | u | 0 | 0 | 0 | 1 | -1
CC[n+]1c(/C=C/N(C)c2ccccc2)n(-c2ccccc2)c2ccc(-c3nc4ccccc4s3)cc21 | 36* | x | -31 | x | x | 2 | 8 | 0
O=C[C@H](O)[C@H]1OC(=O)[C@@H](O)[C@H]1O | x | x | x | x | -4 | x | x | x
O=C(CCl)Nc1ccc(C(=O)NCC2COc3ccccc3O2)cc1 (stereo not drawn) | x | x | x | 1 | 3 | x | x | x
COC(=O)C(NC(=O)CCc1nnc2ccc(N3CCC(C)CC3)nn12)C(C)C (stereo not drawn) | 31* | -2 | 1 | 1 | 0 | 1 | -4 | -2
COc1ccccc1CCC[C@@H](CCS(=O)(=O)C(C)C)CC1CCCCC1 | x | x | x | 0 | 8 | x | x | x
COC(=O)c1cc2c(c3c4ccccc4n(S(C)(=O)=O)c13)C(=O)N(Cc1ccccc1)C2 | x | 2 | x | -2 | 4 | x | x | x
O=C(c1ccccc1Oc1ccccc1)N1CCC(Oc2cccnc2)CC1 | x | x | x | 0 | -3 | x | x | x
CCOC(=O)c1c(CSC(=N)N)n(-c2ccc(C)cc2)c2cc(Br)c(OC(C)=O)cc12 | 20* | -2 | -8 | 0 | -3 | 0 | -3 | -2
O=C(OCc1ccccc1)[C@H](Cc1ccccc1)NC(=O)[C@@H]1CC=C[C@@H]2CCN(Cc3ccccc3)C(=O)[C@@H]21 | x | x | x | x | 0 | x | x | x
COc1ccccc1CNC1CCC12CCC(c1ccccc1)CC2 (stereo not drawn) | x | x | x | x | 3 | x | x | x
COc1cc(OC)cc(C(=O)NCCN2C(=O)C3C4C=CC(C4)C3C2=O)c1 (stereo not drawn) | x | x | x | 0 | -2 | x | x | x
COc1cc(NC(=O)COc2ccccc2[N+](=O)[O-])ccc1NC(=O)c1ccco1 | 20* | 2 | 6 | 0 | -25 | -2 | 19* | -3
CCCCCCCCCCC[N+](C)(C)CC/C=C1/c2ccccc2Sc2ccc(Cl)cc21 | 39* | x | 3 | x | x | 5 | 9 | 2
COc1ccc2cc3c(N)nn(C(=O)Cc4ccc(Cl)cc4)c3nc2c1 | 21* | 6 | -2 | 0 | 6 | 1 | 12 | -4
CCc1c(C)c(C#N)c2nc3ccccc3n2c1NCC1CCCO1 (stereo not drawn) | -1 | -1 | -11 | 2 | -4 | 1 | x | x
CCOC(=O)C1CCCN(c2nc3ccccc3nc2C(C#N)C(=O)OCC)C1 (stereo not drawn) | 21* | -1 | -1 | 0 | 3 | 4 | 1 | 1
Cc1ccc(S(=O)(=O)N2CCCC2C(=O)N2CCc3ccccc3C2)cc1 (stereo not drawn) | x | x | x | 0 | 8 | x | x | x
SMILES | PP1 counter | PG9 binder | GASC-1 inh | proKLK7 act | NR1D1 modulator | PP5 inh | PP1 confirm | PP5 inh counter
CCc1ccc(NS(=O)(=O)c2ccc3[nH]cc(C(=O)N4CCc5ccccc54)c(=O)c3c2)cc1 | 19* | 0 | 7 | -1 | 2 | 0 | 2 | -2
COc1cccc(NC(=O)NC2CCCCN(Cc3ccccc3C)C2=O)c1 (stereo not drawn) | x | x | x | 0 | 5 | x | x | x
O=C(NCCc1ccccc1)c1nc2c(nnn2Cc2ccccc2Cl)c(=O)[nH]1 | 47* | -1 | -50 | 0 | -2 | 0 | 21* | -1
COC(=O)C1CCCN(C(=O)C2CCN(S(=O)(=O)c3cccs3)CC2)C1 (stereo not drawn) | x | x | x | 1 | 0 | x | x | x
CCc1nnc(NS(=O)(=O)c2ccc(NC(=S)NC(=O)/C=C/c3ccc(C(C)C)cc3)cc2)s1 | 26* | x | -2 | x | x | 5 | 32* | 6
COc1ccc(N2CCCN(CC(=O)Nc3ccc(Cl)cc3)CC2)cc1 | x | x | x | 1 | -4 | x | x | x
COC(=O)[C@]12C[C@H](CC(=O)N3CCOCC3)C(=O)N(Cc3cccc4ccccc34)C1=C[C@H](COCc1ccccc1)O[C@@H]2C | x | x | x | 1 | 3 | x | x | x
CCSc1nnc(NC(=O)CSc2sc3c(O)cc(=O)[nH]c3c2C#N)s1 | 5 | -1 | 1 | -1 | -20 | 1 | x | x
COc1ccc(CCNc2nc(-c3ccccn3)cs2)cc1OC | 47* | -1 | 9 | 0 | 2 | 3 | 41* | -5
CC1CC(C)CN(CC(O)COCc2ccccc2F)C1 (stereo not drawn) | 39* | -4 | 0 | 0 | 5 | -2 | -4 | -5
O=C(NCCc1ccccc1)OCc1cn(Cc2ccccc2Cl)nn1 | x | x | x | 0 | -1 | x | x | x
CCOC(=O)c1cc(-c2cccc(C(F)(F)F)c2)nc2nc(SC)[nH]c(=O)c12 | 2 | -1 | -3 | -7 | 2 | 5 | x | x

Source: PubChem BioAssay (several laboratories)
